The panel holds about 83,000 compounds, 20% with a hit somewhere; the sample as a whole holds those more often.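 Cell lines were cultured in 96-well plates, exposed to a single compound concentration, and assessed for percent growth 48 hours later.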 Values without a mark were called inactive. Active and inactive are the calls of the source. The calls were made as follows: active = growth percent below 10; inactive = the rest.

The assay has as its system MDA-MB-468 breast. The assay is described as follows: NCI-60 one-dose screen, 48 h (100 = growth as untreated, 0 = no growth, -100 = all killed). The settings on record: 10 µM unless noted.
As to `CCOP(=O)(NC[C@H]1O[C@](O)(CO)[C@@H](O)[C@@H]1O)OCC`, the growth is 107%.
For `O=[N+]([O-])c1cc([N+](=O)[O-])c(Nn2c3ccccc3c3ccccc32)c([N+](=O)[O-])c1`, the growth was -8.42% (active).
In the case of `C[C@]12C[C@H](O)[C@H]3[C@@H](CCC4=CC(=O)CC[C@@]43C)[C@@H]1CC[C@@H]2O`, the growth is 99.7%.
In the case of `C[C@@H]1C[C@H]2C(=O)O[C@@H](C)C(NC(=O)[C@H](Cc3cc(F)cc(F)c3)NC(=O)Nc3ccc(OS(=O)(=O)F)cc3)C(=O)N3CCC[C@H]3C(=O)N3CCO[C@H](C)[C@H]3C(=O)N[C@@H](CO)C(=O)N2C1` (some centres undefined), the growth is -7.29% (active).

These data come from PubChem BioAssay (NCI).
